Laboratory results as given in PubChem BioAssay (NCI).
Where “and” joins values, the source holds several entries; their conditions need not be identical. Equal values may be shown once. About 83,000 compounds went through this panel and 20% of them were active in at least one assay; those are over-represented in the sample as a whole.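 Cell lines were cultured in 96-well plates, exposed to a single compound concentration, and assessed for percent growth 48 hours later.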 Calls of active or inactive are those of the source. Rule for the calls: active = growth percent below 10; inactive = the rest.

Experiments:
Assay in all cases: NCI-60 one-dose screen, 48 h (100 = growth as untreated, 0 = no growth, -100 = all killed)
Conditions in all cases: 10 µM unless noted
SK-MEL-2 melanoma = system: SK-MEL-2 melanoma
EKVX NSCLC = system: EKVX NSCLC
SN12C renal = system: SN12C renal
UO-31 renal = system: UO-31 renal
TK-10 renal = system: TK-10 renal
ACHN renal = system: ACHN renal
CAKI-1 renal = system: CAKI-1 renal
A498 renal = system: A498 renal
CCRF-CEM leukemia = system: CCRF-CEM leukemia
MOLT-4 leukemia = system: MOLT-4 leukemia
SR leukemia = system: SR leukemia
RPMI-8226 leukemia = system: RPMI-8226 leukemia
OVCAR-8 ovarian = system: OVCAR-8 ovarian
OVCAR-5 ovarian = system: OVCAR-5 ovarian
OVCAR-4 ovarian = system: OVCAR-4 ovarian
IGROV1 ovarian = system: IGROV1 ovarian
OVCAR-3 ovarian = system: OVCAR-3 ovarian
HS 578T breast = system: HS 578T breast
NCI/ADR-RES ovarian = system: NCI/ADR-RES ovarian
SK-OV-3 ovarian = system: SK-OV-3 ovarian

Measured: growth

CCN(CC)CC#CCOC(=O)[C@]1(C)CCC[C@]2(C)c3ccc(C(C)C)cc3CC[C@@H]12
inactive: SK-MEL-2 melanoma 98.6% | EKVX NSCLC 86.6% | SN12C renal 83.8% | UO-31 renal 65% | TK-10 renal 102% | ACHN renal 92.1% | CAKI-1 renal 94.5% | A498 renal 82.9% | MOLT-4 leukemia 82.9% | SR leukemia 79.3% | RPMI-8226 leukemia 21.3% | OVCAR-8 ovarian 94.2% | OVCAR-5 ovarian 93.5% | OVCAR-4 ovarian 71.3% | IGROV1 ovarian 86.2% | OVCAR-3 ovarian 90.6% | HS 578T breast 90.2% | NCI/ADR-RES ovarian 84.5%
active: CCRF-CEM leukemia 4.53%

CCCNNC(=O)/C=C/c1ccc(CNCCc2c(C)[nH]c3ccccc23)cc1
active: TK-10 renal -16.2% [2.5 µM] | ACHN renal -15.4% [2.5 µM] | CAKI-1 renal -4.92% [2.5 µM] | A498 renal -37.6% [2.5 µM] | OVCAR-5 ovarian 1.96% [2.5 µM] | SK-OV-3 ovarian 0.0389% [2.5 µM] | IGROV1 ovarian 9.05% [2.5 µM]
inactive: SK-MEL-2 melanoma 13.7% [2.5 µM] | EKVX NSCLC 50.4% [2.5 µM] | SN12C renal 26.3% [2.5 µM] | UO-31 renal 13.8% [2.5 µM] | CCRF-CEM leukemia 27.6% [2.5 µM] | MOLT-4 leukemia 13.3% [2.5 µM] | SR leukemia 20.1% [2.5 µM] | OVCAR-8 ovarian 10.8% [2.5 µM] | OVCAR-4 ovarian 41.6% [2.5 µM] | OVCAR-3 ovarian 19.8% [2.5 µM] | HS 578T breast 35.3% [2.5 µM] | NCI/ADR-RES ovarian 50% [2.5 µM]

COc1ccc(C/C(C)=C(/c2ccc(OCCN3CCCC3)cc2)c2ccc(OC(=O)NCc3ccccc3)cc2)cc1
inactive: SK-MEL-2 melanoma 104% | EKVX NSCLC 87.5% | SN12C renal 91.9% | UO-31 renal 59.9% | TK-10 renal 92.8% | ACHN renal 89.7% | CAKI-1 renal 97.7% | A498 renal 107% | CCRF-CEM leukemia 47.3% | MOLT-4 leukemia 40% | RPMI-8226 leukemia 66.7% | OVCAR-8 ovarian 89.4% | OVCAR-5 ovarian 81% | OVCAR-4 ovarian 81.6% | IGROV1 ovarian 101% | OVCAR-3 ovarian 89.8% | HS 578T breast 81.1% | NCI/ADR-RES ovarian 97.1%
active: SR leukemia -22.6%

C=C(C)[C@@H]1CC[C@]2(C)[C@H](CC(=O)N[C@H]3[C@@H]4C[C@](C)(C(=O)OC)CC[C@]4(C)CC[C@]32C)[C@@]1(C)CCC#N
inactive: SK-MEL-2 melanoma 95.3% | EKVX NSCLC 93.2% | SN12C renal 79.4% | UO-31 renal 75.7% | TK-10 renal 104% | ACHN renal 88% | CAKI-1 renal 79.2% | A498 renal 101% | CCRF-CEM leukemia 75.1% | MOLT-4 leukemia 42.7% | SR leukemia 41.8% | RPMI-8226 leukemia 48.3% | OVCAR-8 ovarian 78.7% | OVCAR-5 ovarian 91.6% | OVCAR-4 ovarian 76.7% | SK-OV-3 ovarian 97.4% | IGROV1 ovarian 95.2% | OVCAR-3 ovarian 79.7% | HS 578T breast 93.4% | NCI/ADR-RES ovarian 86.6%

FC(F)(F)Sc1ccc(/C=C/c2cc(/C=C/c3ccc(SC(F)(F)F)cc3)n(-c3ccccc3)n2)cc1
inactive: SK-MEL-2 melanoma 101% | EKVX NSCLC 93.9% | SN12C renal 100% | UO-31 renal 76.7% | TK-10 renal 100% | ACHN renal 93.9% | CAKI-1 renal 78.5% | A498 renal 86.8% | CCRF-CEM leukemia 94.7% | MOLT-4 leukemia 95.6% | SR leukemia 91.4% | RPMI-8226 leukemia 93.9% | OVCAR-8 ovarian 95.1% | OVCAR-5 ovarian 110% | OVCAR-4 ovarian 92.3% | IGROV1 ovarian 99.9% | OVCAR-3 ovarian 95.5% | HS 578T breast 98.8% | NCI/ADR-RES ovarian 98.5%

COc1cc2cc(NCc3ccncc3)nc(C)c2cc1OC
inactive: SK-MEL-2 melanoma 100% | EKVX NSCLC 96.3% | SN12C renal 97.1% | UO-31 renal 89.8% | TK-10 renal 83.5% | ACHN renal 101% | CAKI-1 renal 82.3% | A498 renal 72.4% | CCRF-CEM leukemia 112% | MOLT-4 leukemia 109% | SR leukemia 70.9% | RPMI-8226 leukemia 106% | OVCAR-8 ovarian 91.5% | OVCAR-5 ovarian 80.7% | OVCAR-4 ovarian 94.4% | IGROV1 ovarian 113% | OVCAR-3 ovarian 107% | HS 578T breast 83.5% | NCI/ADR-RES ovarian 97.2%

CCCCCO/N=C\c1c2c(O)c3c(O)c(C)c4c(c3c1O)C(=O)C(C)(O/C=C\C(OC)C(C)C(OC(C)=O)C(C)C(O)C(C)C(O)C(C)/C=C\C=C(\C)C(=O)N2)O4 (centres undefined)
active: SK-MEL-2 melanoma -37.7% | HS 578T breast 1.16%
inactive: EKVX NSCLC 27.3% | SN12C renal 27.6% | UO-31 renal 17.8% | TK-10 renal 38% | ACHN renal 29.6% | CAKI-1 renal 14.9% | A498 renal 62.9% | CCRF-CEM leukemia 18.6% | MOLT-4 leukemia 14.4% | SR leukemia 13.5% | RPMI-8226 leukemia 13.1% | OVCAR-8 ovarian 26.7% | OVCAR-5 ovarian 49.2% | OVCAR-4 ovarian 30.3% | SK-OV-3 ovarian 33.9% | IGROV1 ovarian 31.1% | OVCAR-3 ovarian 19.4% | NCI/ADR-RES ovarian 25.2%

CC(C)(C)c1cc(NC(=O)Nc2ccc(-c3cn4c(n3)sc3cc(OCCN5CCOCC5)ccc34)cc2)no1
active: SR leukemia 9.24% and 1.25% | HS 578T breast -2.54%
-11% (active) and 22.8% (inactive): RPMI-8226 leukemia
8.16% (active) and 37.7% (inactive): A498 renal
-43.2% (active) and 38.5% (inactive): OVCAR-3 ovarian
59.3% (inactive) and 3.54% (active): OVCAR-4 ovarian
1.69% (active) and 40% (inactive): MOLT-4 leukemia
13.2% (inactive) and -9.65% (active): OVCAR-8 ovarian
inactive: SK-MEL-2 melanoma 10.8% | EKVX NSCLC 47.6% and 68.4% | SN12C renal 15.6% and 19.3% | UO-31 renal 10.7% and 28.2% | TK-10 renal 24.2% and 45% | ACHN renal 12.4% and 26.7% | CAKI-1 renal 30.4% and 13.4% | CCRF-CEM leukemia 18.7% and 20% | OVCAR-5 ovarian 56% and 60.8% | IGROV1 ovarian 48.3% and 37.5% | NCI/ADR-RES ovarian 51.5% and 23.2%

CCCCC(NC(=O)CN1C(=O)/C(=C/C(C)=C/c2ccccc2)SC1=S)C(=O)O (centres undefined)
inactive: SK-MEL-2 melanoma 113% | EKVX NSCLC 98.6% | SN12C renal 95.5% | UO-31 renal 82.9% | TK-10 renal 104% | ACHN renal 97.2% | CAKI-1 renal 89.2% | A498 renal 68% | CCRF-CEM leukemia 105% | MOLT-4 leukemia 118% | SR leukemia 115% | RPMI-8226 leukemia 115% | OVCAR-8 ovarian 102% | OVCAR-5 ovarian 101% | OVCAR-4 ovarian 101% | IGROV1 ovarian 102% | OVCAR-3 ovarian 112% | HS 578T breast 102% | NCI/ADR-RES ovarian 98%

Cc1cc2nc(C(Cl)Cl)nc(-c3ccc(Cl)cc3)n2n1
active: EKVX NSCLC -14% | UO-31 renal -8.79% | TK-10 renal 4.92% | ACHN renal -41.7% | CAKI-1 renal -38% | A498 renal -16.9% | SR leukemia 9.87% | RPMI-8226 leukemia -7.69% | OVCAR-5 ovarian -0.203% | OVCAR-4 ovarian -19.6% | IGROV1 ovarian 5.11% | OVCAR-3 ovarian -26.6% | HS 578T breast -32% | NCI/ADR-RES ovarian -6.58%
inactive: SK-MEL-2 melanoma 49.2% | SN12C renal 36.5% | CCRF-CEM leukemia 29.2% | MOLT-4 leukemia 21.6% | OVCAR-8 ovarian 12.8%

CN1CCN(CCCN2c3ccccc3Sc3ccc(Cl)cc32)CC1
inactive: SK-MEL-2 melanoma 106% | EKVX NSCLC 75% and 77.4% | SN12C renal 64% and 76.7% | UO-31 renal 54.5% | TK-10 renal 74.9% and 85.8% | ACHN renal 62.9% and 85.2% | CAKI-1 renal 55.2% and 60.7% | A498 renal 82.2% and 79.4% | CCRF-CEM leukemia 80.1% and 75.9% | MOLT-4 leukemia 70.3% and 73.9% | SR leukemia 74.7% | RPMI-8226 leukemia 76.3% and 92.3% | OVCAR-8 ovarian 84.8% and 85.4% | OVCAR-5 ovarian 94.4% | OVCAR-4 ovarian 68.4% and 81.1% | IGROV1 ovarian 54.5% | OVCAR-3 ovarian 93.9% and 81.3% | HS 578T breast 66.8% and 60.3% | NCI/ADR-RES ovarian 69% and 83.2%

CCn1cc(C(=O)NN=C2CCCC2)c(=O)c2ccc(C)nc21
inactive: SK-MEL-2 melanoma 96.5% | EKVX NSCLC 88.8% | SN12C renal 81% | UO-31 renal 81.3% | TK-10 renal 100% | ACHN renal 86.6% | CAKI-1 renal 84.2% | A498 renal 66.7% | CCRF-CEM leukemia 89.7% | MOLT-4 leukemia 100% | SR leukemia 99.2% | RPMI-8226 leukemia 92.7% | OVCAR-8 ovarian 90% | OVCAR-5 ovarian 94% | OVCAR-4 ovarian 83.7% | IGROV1 ovarian 85% | OVCAR-3 ovarian 94.3% | HS 578T breast 88.8% | NCI/ADR-RES ovarian 89.8%

COc1ccc(-c2ccc(-c3ccc(C(=N)N)cn3)s2)cc1Cl
inactive: A498 renal 99% | SK-OV-3 ovarian 100%
active: SK-MEL-2 melanoma -54% | EKVX NSCLC -58.4% | SN12C renal -81% | UO-31 renal -89.9% | TK-10 renal -73.1% | ACHN renal -98.2% | CAKI-1 renal -98.4% | CCRF-CEM leukemia -36.1% | MOLT-4 leukemia -31.5% | SR leukemia 0.301% | OVCAR-8 ovarian -50.5% | OVCAR-5 ovarian -95.5% | OVCAR-4 ovarian -82.8% | IGROV1 ovarian -83% | OVCAR-3 ovarian -38.1% | HS 578T breast -68.5% | NCI/ADR-RES ovarian 0.998%

COc1ccc(/C=C2/C(=O)N=C3N2NC(c2ccccc2)=CN3c2ccccc2)cc1
inactive: SK-MEL-2 melanoma 106% | EKVX NSCLC 103% | SN12C renal 96% | UO-31 renal 77.4% | TK-10 renal 124% | ACHN renal 96.2% | CAKI-1 renal 88.4% | A498 renal 107% | CCRF-CEM leukemia 101% | MOLT-4 leukemia 106% | SR leukemia 106% | RPMI-8226 leukemia 99.9% | OVCAR-8 ovarian 98.1% | OVCAR-5 ovarian 107% | OVCAR-4 ovarian 102% | SK-OV-3 ovarian 107% | IGROV1 ovarian 95.9% | OVCAR-3 ovarian 111% | HS 578T breast 95.4% | NCI/ADR-RES ovarian 96.9%
